Reference: the supplement of paper PMC10849652
About 8,800 targets were measured; listed, in parts, are those with a hit and a random draw of the rest. About 0.5% of all pairs of compound and target were hits. Values without a mark were called inactive.

Columns and labels:
Assay in all cases: log2 fold change, soluble protein after heating vs DMSO (PISA); higher = thermal stabilisation; K562 lysate, 10 uM; active = over 0.2 and 3.5 SD of the protein, either way, in both replicates (recomputed)
[1] = compound: CCCS(=O)(=O)Nc1ccc(F)c(C(=O)c2c[nH]c3ncc(-c4ccc(Cl)cc4)cc23)c1F [vemurafenib]
How it was run: (§1)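 Log-two fold change in thermal stability relative to solvent controls is reported from duplicates. For each sample, crude K562 extract from dounce-homogenised pellets in PBS pH 7.4 with 1 mM MgCl2, at 1 mg/mL protein, was treated with 10 μM compound for 30 min. Aliquots heated for 3 min across 48°C-58°C were pooled, brought to 0.5% NP-40 at 4°C and cleared at 21,000xg for 90 min. The supernatant was quantified by TMTpro 16plex LC-MS/MS with channel sums equalised.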

[2] = compound: CCCS(=O)(=O)Nc1ccc(F)c(C(=O)c2c[nH]c3ncc(Cl)cc23)c1F
How it was run: as §1

[3] = compound: CCN(CCCOc1ccc2c(Nc3cc(CC(=O)Nc4cccc(F)c4)[nH]n3)ncnc2c1)CCOP(=O)(O)O [barasertib]
How it was run: as §1

[4] = compound: CC[C@@H]1C(=O)N(C)c2cnc(Nc3ccc(C(=O)NC4CCN(C)CC4)cc3OC)nc2N1C1CCCC1
How it was run: as §1

[5] = compound: CC[C@@H]1C(=O)N(C)c2cnc(Nc3ccc(C(=O)N[C@H]4CC[C@H](N5CCN(CC6CC6)CC5)CC4)cc3OC)nc2N1C(C)C [volasertib]
How it was run: as §1

[6] = compound: CCn1c(C(=O)N(C2CC2)C2CC2)cc2c3c(ncn3C)c(Nc3cc(C)n(C)n3)nc21
How it was run: as §1

[7] = compound: CCn1cc(-c2ccnc3[nH]c(-c4cccc(CN(C)C)c4)cc23)c(-c2ccc(NC(=O)N(C)C)cc2)n1
How it was run: as §1

[8] = compound: CN1CCC(CNc2ccc3ncc(-c4cccc(OC(F)(F)F)c4)n3n2)CC1
How it was run: as §1

[9] = compound: CN1CCN(CCOc2cc(OC3CCOCC3)c3c(Nc4c(Cl)ccc5c4OCO5)ncnc3c2)CC1 [saracatinib]
How it was run: as §1

[10] = compound: CN1CCN(c2nc(C3=C(c4c[nH]c5ccccc45)C(=O)NC3=O)c3ccccc3n2)CC1 [sotrastaurin]
How it was run: as §1

[11] = compound: CN1CC[C@H](c2c(O)cc(O)c3c(=O)cc(-c4ccccc4Cl)oc23)[C@H](O)C1 [alvocidib]
How it was run: as §1

[12] = compound: CN1CCc2c(c3ccccc3n2Cc2ccc(C(=O)NO)cc2)C1 [Tubastatin A]
How it was run: as §1

[13] = compound: CNC(=O)C1=CC=CC=C1NC2=NC(=NC=C2Cl)NC3=C(C=C(C=C3)N4CCOCC4)OC
How it was run: as §1

[14] = compound: CNC(=O)c1ccc(Nc2ncc(C(F)(F)F)c(NCc3nccnc3N(C)S(C)(=O)=O)n2)cc1 [defactinib]
How it was run: as §1

[15] = compound: CNc1nc(-c2ccc3c(N)n[nH]c3c2)cc(N2C[C@@H](C(=O)NC3CCCCC3)CC[C@H]2C)n1
How it was run: as §1

[16] = compound: COC(=O)N[C@@H](C)CNc1nccc(-c2cn(C(C)C)nc2-c2cc(Cl)cc(NS(C)(=O)=O)c2F)n1 [encorafenib]
How it was run: as §1

[17] = compound: COC(=O)[C@H](CCSC)NC(=O)C1=C(C=C(C=C1)NC[C@H](CS)N)C2=CC=CC=C2
How it was run: as §1

[18] = compound: COc1cc(Nc2ncc3c(n2)-c2ccc(Cl)cc2C(c2c(F)cccc2OC)=NC3)ccc1C(=O)O [alisertib]
How it was run: as §1

[19] = compound: COc1cc2nc(-c3cc(F)ccc3O)nc(N[C@@H]3CNC[C@H]3C(C)(C)O)c2cc1OC
How it was run: as §1

[20] = compound: COc1cc2ncnc(Nc3ccc(F)c(Cl)c3)c2cc1OCCCN1CCOCC1 [gefitinib]
How it was run: as §1

Chain of UniProt Q9H974 (Q9H974 whole entry, looked up): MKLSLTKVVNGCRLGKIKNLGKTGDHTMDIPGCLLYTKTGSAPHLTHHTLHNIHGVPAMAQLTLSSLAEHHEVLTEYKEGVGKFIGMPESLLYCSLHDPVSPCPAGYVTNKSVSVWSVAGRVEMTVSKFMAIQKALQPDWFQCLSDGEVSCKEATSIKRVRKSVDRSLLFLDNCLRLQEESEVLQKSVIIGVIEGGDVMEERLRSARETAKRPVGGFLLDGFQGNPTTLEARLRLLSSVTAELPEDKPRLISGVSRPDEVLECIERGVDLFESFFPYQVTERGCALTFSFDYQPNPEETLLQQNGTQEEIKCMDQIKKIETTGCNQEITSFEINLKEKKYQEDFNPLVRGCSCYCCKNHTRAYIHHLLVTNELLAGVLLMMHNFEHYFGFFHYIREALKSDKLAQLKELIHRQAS
Chain of UniProt Q15283 (Q15283 whole entry, looked up): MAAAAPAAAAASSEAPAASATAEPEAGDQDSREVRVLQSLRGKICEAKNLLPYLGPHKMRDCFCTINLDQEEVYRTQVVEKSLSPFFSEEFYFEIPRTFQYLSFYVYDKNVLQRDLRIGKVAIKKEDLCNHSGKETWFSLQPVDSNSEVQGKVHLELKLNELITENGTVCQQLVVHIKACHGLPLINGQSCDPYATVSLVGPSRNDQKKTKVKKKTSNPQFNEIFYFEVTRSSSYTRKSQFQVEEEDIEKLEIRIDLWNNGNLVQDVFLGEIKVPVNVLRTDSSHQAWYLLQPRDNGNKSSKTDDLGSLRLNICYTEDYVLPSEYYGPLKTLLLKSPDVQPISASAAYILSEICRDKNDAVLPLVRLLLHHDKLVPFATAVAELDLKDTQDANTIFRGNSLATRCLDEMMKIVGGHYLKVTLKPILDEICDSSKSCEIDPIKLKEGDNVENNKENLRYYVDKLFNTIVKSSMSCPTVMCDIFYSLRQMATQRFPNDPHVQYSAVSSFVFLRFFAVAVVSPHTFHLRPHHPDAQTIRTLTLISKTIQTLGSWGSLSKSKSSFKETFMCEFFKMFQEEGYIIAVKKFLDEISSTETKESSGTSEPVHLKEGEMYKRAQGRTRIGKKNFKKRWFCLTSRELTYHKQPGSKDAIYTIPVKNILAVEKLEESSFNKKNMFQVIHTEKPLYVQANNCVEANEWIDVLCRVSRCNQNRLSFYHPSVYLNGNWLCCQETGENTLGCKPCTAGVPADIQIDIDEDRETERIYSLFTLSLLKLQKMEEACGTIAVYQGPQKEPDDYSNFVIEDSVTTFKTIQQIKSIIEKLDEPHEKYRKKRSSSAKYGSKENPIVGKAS
Chain of UniProt Q99708 (Q99708 whole entry, looked up): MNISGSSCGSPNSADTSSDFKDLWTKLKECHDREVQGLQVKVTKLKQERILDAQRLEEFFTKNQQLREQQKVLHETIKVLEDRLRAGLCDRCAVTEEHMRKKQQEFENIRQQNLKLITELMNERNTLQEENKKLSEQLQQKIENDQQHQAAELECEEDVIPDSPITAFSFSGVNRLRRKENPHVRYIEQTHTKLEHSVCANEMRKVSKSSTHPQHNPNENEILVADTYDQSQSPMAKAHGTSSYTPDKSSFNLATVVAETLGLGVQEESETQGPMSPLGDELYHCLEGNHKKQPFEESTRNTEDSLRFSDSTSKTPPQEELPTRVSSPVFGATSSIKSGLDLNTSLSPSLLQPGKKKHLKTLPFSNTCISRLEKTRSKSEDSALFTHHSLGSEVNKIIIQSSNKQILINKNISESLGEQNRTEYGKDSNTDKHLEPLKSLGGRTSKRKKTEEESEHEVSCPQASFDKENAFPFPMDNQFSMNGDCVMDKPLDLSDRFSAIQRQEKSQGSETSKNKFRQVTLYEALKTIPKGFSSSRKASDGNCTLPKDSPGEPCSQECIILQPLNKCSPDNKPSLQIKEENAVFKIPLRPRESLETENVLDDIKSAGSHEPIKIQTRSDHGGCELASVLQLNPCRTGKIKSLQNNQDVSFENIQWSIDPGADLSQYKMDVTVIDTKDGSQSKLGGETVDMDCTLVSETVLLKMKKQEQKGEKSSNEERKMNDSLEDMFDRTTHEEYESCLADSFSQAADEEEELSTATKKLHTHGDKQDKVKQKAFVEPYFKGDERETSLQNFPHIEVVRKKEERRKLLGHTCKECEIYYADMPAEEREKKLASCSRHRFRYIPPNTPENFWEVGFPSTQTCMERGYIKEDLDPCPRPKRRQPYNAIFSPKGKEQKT
Chain of UniProt O95248 (O95248 whole entry, looked up): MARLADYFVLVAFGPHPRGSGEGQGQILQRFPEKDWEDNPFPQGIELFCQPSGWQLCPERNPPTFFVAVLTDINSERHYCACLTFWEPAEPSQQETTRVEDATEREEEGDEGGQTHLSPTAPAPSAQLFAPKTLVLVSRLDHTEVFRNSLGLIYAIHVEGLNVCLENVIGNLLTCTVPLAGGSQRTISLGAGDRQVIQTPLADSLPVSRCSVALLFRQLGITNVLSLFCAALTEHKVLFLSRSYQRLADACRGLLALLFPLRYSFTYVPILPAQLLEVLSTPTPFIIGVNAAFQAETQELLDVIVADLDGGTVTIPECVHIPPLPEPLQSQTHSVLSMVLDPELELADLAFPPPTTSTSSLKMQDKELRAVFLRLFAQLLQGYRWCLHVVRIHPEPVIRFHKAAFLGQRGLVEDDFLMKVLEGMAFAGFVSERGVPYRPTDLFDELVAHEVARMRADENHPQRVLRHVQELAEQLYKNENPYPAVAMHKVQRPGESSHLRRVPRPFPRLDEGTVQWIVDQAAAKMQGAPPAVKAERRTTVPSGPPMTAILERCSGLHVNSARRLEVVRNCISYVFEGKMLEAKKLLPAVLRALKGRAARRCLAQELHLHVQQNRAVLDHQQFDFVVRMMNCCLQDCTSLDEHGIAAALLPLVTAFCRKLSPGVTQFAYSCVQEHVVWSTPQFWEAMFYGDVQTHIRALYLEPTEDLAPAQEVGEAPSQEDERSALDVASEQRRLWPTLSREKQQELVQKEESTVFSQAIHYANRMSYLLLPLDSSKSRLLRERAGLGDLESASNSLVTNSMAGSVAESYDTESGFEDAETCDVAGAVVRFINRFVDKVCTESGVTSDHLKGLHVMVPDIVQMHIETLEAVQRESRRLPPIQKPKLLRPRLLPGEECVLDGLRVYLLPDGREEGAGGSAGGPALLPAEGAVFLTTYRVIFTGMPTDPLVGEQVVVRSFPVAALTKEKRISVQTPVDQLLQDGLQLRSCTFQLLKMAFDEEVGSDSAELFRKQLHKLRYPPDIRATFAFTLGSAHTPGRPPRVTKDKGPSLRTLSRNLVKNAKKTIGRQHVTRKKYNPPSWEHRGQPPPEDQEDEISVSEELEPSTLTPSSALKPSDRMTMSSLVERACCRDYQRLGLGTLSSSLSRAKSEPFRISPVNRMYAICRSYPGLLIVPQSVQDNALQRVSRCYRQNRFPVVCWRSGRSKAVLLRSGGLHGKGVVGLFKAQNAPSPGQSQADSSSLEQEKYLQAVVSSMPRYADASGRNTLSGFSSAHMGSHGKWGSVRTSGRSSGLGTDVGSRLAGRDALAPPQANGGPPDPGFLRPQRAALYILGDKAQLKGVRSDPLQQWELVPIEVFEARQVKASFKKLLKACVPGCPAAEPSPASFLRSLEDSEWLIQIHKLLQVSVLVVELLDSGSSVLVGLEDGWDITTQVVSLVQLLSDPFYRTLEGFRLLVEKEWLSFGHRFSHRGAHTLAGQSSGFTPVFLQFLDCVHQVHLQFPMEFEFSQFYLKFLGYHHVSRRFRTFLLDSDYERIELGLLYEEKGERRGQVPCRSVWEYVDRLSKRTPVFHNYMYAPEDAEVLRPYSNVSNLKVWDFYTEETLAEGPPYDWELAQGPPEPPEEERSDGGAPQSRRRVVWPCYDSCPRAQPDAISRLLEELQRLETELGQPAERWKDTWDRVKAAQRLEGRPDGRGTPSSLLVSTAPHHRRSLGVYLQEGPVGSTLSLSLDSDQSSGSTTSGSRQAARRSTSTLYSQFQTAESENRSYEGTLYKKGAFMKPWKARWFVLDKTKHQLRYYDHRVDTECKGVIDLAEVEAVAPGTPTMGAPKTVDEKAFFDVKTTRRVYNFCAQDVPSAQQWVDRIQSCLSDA
Chain of UniProt O94855 (O94855 whole entry, looked up): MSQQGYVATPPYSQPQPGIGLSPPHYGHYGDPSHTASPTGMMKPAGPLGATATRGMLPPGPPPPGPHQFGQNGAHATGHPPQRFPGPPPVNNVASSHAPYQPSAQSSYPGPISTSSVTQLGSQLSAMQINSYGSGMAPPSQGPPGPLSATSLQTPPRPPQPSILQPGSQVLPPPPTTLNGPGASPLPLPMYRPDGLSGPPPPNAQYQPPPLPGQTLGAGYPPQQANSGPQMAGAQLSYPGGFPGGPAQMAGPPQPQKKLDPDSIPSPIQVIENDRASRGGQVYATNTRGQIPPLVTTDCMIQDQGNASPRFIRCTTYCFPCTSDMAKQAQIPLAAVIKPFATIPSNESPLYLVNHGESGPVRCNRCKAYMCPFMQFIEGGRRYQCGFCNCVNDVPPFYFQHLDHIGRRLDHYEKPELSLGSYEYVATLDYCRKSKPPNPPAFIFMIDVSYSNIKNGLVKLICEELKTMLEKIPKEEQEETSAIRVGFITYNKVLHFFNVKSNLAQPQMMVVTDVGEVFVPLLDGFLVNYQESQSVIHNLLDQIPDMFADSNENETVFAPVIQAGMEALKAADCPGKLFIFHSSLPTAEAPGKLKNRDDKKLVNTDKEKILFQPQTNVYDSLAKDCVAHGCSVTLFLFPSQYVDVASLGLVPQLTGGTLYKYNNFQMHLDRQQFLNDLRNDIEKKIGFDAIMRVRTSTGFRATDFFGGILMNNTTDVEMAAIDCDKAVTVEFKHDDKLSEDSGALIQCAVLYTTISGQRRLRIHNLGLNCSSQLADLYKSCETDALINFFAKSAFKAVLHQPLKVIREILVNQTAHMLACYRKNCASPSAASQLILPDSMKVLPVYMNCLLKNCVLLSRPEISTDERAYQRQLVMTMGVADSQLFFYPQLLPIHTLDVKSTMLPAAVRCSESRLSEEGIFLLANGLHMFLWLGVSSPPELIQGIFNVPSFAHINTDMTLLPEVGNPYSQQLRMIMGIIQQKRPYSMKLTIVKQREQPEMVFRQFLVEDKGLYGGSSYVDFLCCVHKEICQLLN

| Target | log2 fold change [1] | log2 fold change [2] | log2 fold change [3] | log2 fold change [4] | log2 fold change [5] | log2 fold change [6] | log2 fold change [7] | log2 fold change [8] | log2 fold change [9] | log2 fold change [10] | log2 fold change [11] | log2 fold change [12] | log2 fold change [13] | log2 fold change [14] | log2 fold change [15] | log2 fold change [16] | log2 fold change [17] | log2 fold change [18] | log2 fold change [19] | log2 fold change [20] |
| --- | --- | --- | --- | --- | --- | --- | --- | --- | --- | --- | --- | --- | --- | --- | --- | --- | --- | --- | --- | --- |
| R3HCC1 (UniProt Q9Y3T6) | 0.07 | 0.036 | 0.009 | 0.044 | -0.015 | -0.022 | -0.066 | 0.082 | 0.029 | 0.021 | -0.019 | 0.023 | 0.048 | 0.055 | -0.018 | -0.004 | -0.04 | -0.002 | 0.003 | 0.008 |
| SDHA (UniProt P31040) | 0.042 | 0.018 | -0.032 | -0.004 | 0.002 | -0.003 | -0.022 | 0.02 | -0.02 | 0.005 | -0.004 | -0.012 | 0 | -0.04 | 0.002 | -0.023 | -0.04 | -0.023 | -0.014 | -0.031 |
| SBF1 isoform 4 (UniProt O95248) | 0.118 | 0.012 | 0.033 | 0.071 | -0.111 | 0.014 | -0.107 | 0.029 | 0.062 | 0 | 0.005 | 0.074 | -0.054 | 0.022 | -0.099 | -0.004 | -0.009 | 0.238 | 0.008 | 0.062 |
| RBM22 (UniProt Q9NW64) | -0.014 | -0.007 | 0.022 | 0.078 | -0.004 | -0.004 | 0.058 | 0.025 | 0.01 | -0.08 | 0.022 | 0.019 | 0.009 | 0.001 | 0.179 | 0.05 | -0.11 | 0.002 | 0.026 | 0.031 |
| QTRT2 isoform 4 (UniProt Q9H974) | 0.003 | 0.012 | 0.004 | -0.022 | 0.036 | -0.035 | -0.318 (active) | 0.227 (active) | 0.016 | 0.013 | -0.105 | 0.003 | 0.018 | -0.014 | 0 | -0.018 | -0.044 | 0.016 | 0.008 | 0.031 |
| RIOK1 (UniProt Q9BRS2) | 0.021 | 0.023 | 0.001 | 0.02 | -0.093 | 0.004 | 0.017 | 0.057 | 0.032 | 0.001 | 0 | 0.005 | 0.008 | -0.009 | 0.413 (active) | 0.006 | -0.006 | 0.01 | 0.168 | -0.019 |
| RBBP8 isoform 2 (UniProt Q99708) | 0.002 | 0.182 | -0.013 | 0.079 | -0.019 | -0.065 | 0.065 | -0.021 | 0.018 | -0.017 | 0.013 | 0.07 | 0.061 | -0.023 | 0.108 | -0.039 | -0.074 | -0.008 | 0.009 | -0.014 |
| SDHC (UniProt Q99643) | -0.035 | -0.022 | 0.031 | -0.089 | 0.044 | 0.04 | -0.307 (active) | 0.156 | 0.063 | 0.062 | -0.114 | -0.056 | 0.047 | 0.146 | 0.097 | 0.034 | 0.055 | 0.018 | -0.007 | 0.011 |
| SAR1A (UniProt Q9NR31) | 0.109 | 0 | 0.07 | 0.03 | -0.05 | 0.021 | -0.009 | -0.108 | 0.025 | 0.084 | -0.034 | 0.153 | 0.03 | 0.086 | 0.086 | 0.152 | 0.084 | 0.134 | 0.161 | 0.156 |
| RASA2 (UniProt Q15283) | 0.069 | 0.025 | -0.02 | -0.055 | -0.018 | 0.02 | -0.028 | -0.013 | 0.068 | -0.017 | 0 | -0.078 | 0.019 | 0.053 | -0.064 | -0.059 | 0.113 | -0.003 | -0.008 | -0.003 |
| SEC24D isoform 2 (UniProt O94855) | -0.039 | 0.027 | -0.002 | -0.032 | -0.032 | -0.011 | -0.001 | -0.009 | 0.005 | -0.025 | -0.012 | -0.018 | 0.002 | 0.012 | -0.008 | 0.029 | -0.163 | 0.005 | 0.006 | 0.006 |
| RAP1GAP isoform 4 (UniProt P47736) | 0.009 | 0.055 | 0.008 | 0.044 | -0.075 | 0.003 | -0.038 | 0.02 | 0.06 | 0.029 | 0.01 | -0.138 | 0.06 | 0.012 | -0.027 | 0.022 | 0.01 | 0.024 | 0.008 | 0.026 |
| REL isoform 2 (UniProt Q04864) | -0.035 | 0.017 | 0.033 | 0.049 | -0.032 | 0.025 | 0.02 | -0.174 | -0.002 | -0.022 | 0.061 | -0.126 | 0.003 | 0.023 | -0.056 | 0.012 | 0.029 | -0.003 | -0.019 | 0.029 |
| SEC16A isoform 5 (UniProt O15027) | 0.03 | 0.019 | 0.021 | 0.038 | -0.028 | 0.006 | 0.008 | -0.037 | 0.013 | -0.01 | -0.005 | -0.09 | 0.011 | -0.014 | -0.002 | 0.011 | 0.01 | -0.001 | 0.013 | 0.014 |
| RPLP0P6 (UniProt Q8NHW5) | -0.002 | 0.012 | -0.121 | 0.009 | -0.009 | -0.02 | -0.011 | 0.017 | -0.011 | -0.02 | -0.018 | 0.015 | -0.001 | -0.014 | 0.023 | 0.001 | 0.018 | 0.004 | 0.023 | -0.019 |
| S100A11 (UniProt P31949) | 0.005 | -0.015 | 0.008 | 0.037 | 0.098 | 0.004 | -0.008 | -0.052 | 0.023 | -0.036 | 0.085 | 0.075 | 0.029 | 0.059 | -0.011 | -0.021 | 0.007 | 0.024 | -0.01 | -0.089 |
